Inconclusive results are not listed. Where a call stands in place of a potency, no number is given. Active and inactive are the calls of the source. Unless noted, the call rests on the fitted dose curve; in most records, active means well fitted curve in the direction sought with a large enough effect in the repeat runs; inconclusive means weak or mixed curves; inactive means no such curve, though single readings can be large; an effect the other way counts as inactive or inconclusive.

These results are taken from PubChem BioAssay (NCATS).

T1 sequence (P35557 whole entry, looked up): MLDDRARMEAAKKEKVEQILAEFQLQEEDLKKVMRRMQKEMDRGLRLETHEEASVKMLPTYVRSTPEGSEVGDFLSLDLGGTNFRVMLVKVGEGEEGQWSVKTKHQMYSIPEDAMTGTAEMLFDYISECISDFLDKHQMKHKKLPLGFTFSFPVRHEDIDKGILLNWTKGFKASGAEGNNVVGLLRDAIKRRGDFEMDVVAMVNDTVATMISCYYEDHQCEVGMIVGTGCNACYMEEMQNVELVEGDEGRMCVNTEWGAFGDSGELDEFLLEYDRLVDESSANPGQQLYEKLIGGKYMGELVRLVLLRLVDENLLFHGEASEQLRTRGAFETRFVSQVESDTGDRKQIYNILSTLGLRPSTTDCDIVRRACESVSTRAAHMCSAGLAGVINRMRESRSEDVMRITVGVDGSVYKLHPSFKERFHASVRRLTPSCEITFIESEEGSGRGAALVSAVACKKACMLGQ
T1 sequence (Q14397 whole entry, looked up): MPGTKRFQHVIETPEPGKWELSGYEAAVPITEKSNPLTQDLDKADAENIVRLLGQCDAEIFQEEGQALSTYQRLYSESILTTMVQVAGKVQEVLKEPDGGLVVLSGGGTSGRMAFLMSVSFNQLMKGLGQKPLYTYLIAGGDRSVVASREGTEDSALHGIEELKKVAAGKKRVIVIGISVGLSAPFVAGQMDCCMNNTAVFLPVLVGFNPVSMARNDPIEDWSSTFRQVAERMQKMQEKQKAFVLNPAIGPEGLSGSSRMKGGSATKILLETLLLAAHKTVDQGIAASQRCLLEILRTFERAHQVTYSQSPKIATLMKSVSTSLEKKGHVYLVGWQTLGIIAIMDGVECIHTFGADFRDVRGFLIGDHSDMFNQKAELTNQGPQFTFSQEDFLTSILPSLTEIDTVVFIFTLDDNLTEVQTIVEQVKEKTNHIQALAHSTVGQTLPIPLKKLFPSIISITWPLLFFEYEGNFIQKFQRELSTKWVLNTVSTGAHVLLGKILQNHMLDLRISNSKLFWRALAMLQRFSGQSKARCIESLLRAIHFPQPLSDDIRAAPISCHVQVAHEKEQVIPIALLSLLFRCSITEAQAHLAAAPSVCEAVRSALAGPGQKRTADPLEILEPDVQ

Test system in the first test: not listed separately
Briefly: qHTS for Activators of Parkin Expression: LOPAC Validation Assay (NLuc Reporter) (AID 720572; active means well fitted curve in the direction sought with a large enough effect; an effect the other way counts as inactive or inconclusive; further: potency means the concentration at half of the fitted maximal effect). Particulars: Parkin promoter NanoLuc reporter cells, luminescence; series mostly up to 46.1 µM. In outline:
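Parkin promoter-driven FLuc/NLuc neuronal reporter cells; 24 h plating, 7-pt dose response, 24 h at 37 C/5% CO2; FLuc then NanoLuc reagent, 10 min each, luminescence; DMSO/positive control normalized.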
On the technique in general: Quantitative high-throughput screening tests each substance at several concentrations.
For `OCC1O[C@H]([S-])[C@H](O)[C@@H](O)[C@@H]1O.[Au+]` (stereo partly drawn), the Potency was 16.4 µM (active).
On to `OC[C@H]1O[C@@H](n2cnc3c(NC4CCCC4)ncnc32)[C@H](O)[C@@H]1O`, for which the Potency result is “inactive”.
In the case of `Fc1cccc(/C=N/N=C/c2cccc(F)c2)c1`, the Potency result was “inactive”.
Still for that read-out and setting: in the case of `COC1=C(OC)C(=O)c2ccccc2C1=O` it was “inactive”; in that of `c1cnc2c(c1)ccc1cccnc12`, “inactive”; in that of `Cc1ccc(O)c(N=Nc2ccccc2)n1`, “inactive”.
As to `CC(C)(C=O)Cc1cc(C(C)(C)C)c(O)c(C(C)(C)C)c1`, the Potency entry was “inactive”.
On the same count and under the same terms, the entry for `CCCCCCCCCCCCCCCCCC(=O)OC(CC(=O)O)C[N+](C)(C)C` (stereo not drawn) is “inactive”.
Still for that read-out and setting: in the case of `CN1CC(=O)N/C1=N/C(=O)Nc1cccc(Cl)c1` it was “inactive”.

Test system in a further test: not listed separately
Briefly: qHTS assay for small molecule agonists of the antioxidant response element (ARE) signaling pathway measured by Nrf2-dependant transcriptional activity (AID 720636). Further: potency means the concentration at half of the fitted maximal effect. To be noted: ARE-luc HepG2, Nrf2 luciferase reporter, 16 h; series mostly up to 92.4 µM. In outline:
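Nrf2-dependent transcription read as ONE-Glo luciferase signal from ARE-luc HepG2 reporter cells after 16 hr compound treatment at 37 C, 5% CO2, in assay medium with 1% dialyzed FBS.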
For the molecule `O=C(OCc1ccccc1)c1ccccc1`, the Potency result is “inactive”.
For `O=C(O)c1ccccc1Nc1cccc(C(F)(F)F)c1`, the Potency entry is “inactive”.
Regarding `Nc1nc2ccc([N+](=O)[O-])cc2s1`, the Potency entry was “inactive”.
Same read-out and setting: the entry for `CN(C)c1ccc(C(=C2C=CC(=[N+](C)C)C=C2)c2ccccc2)cc1` is “inactive”; for `CC1(C)S[C@@H]2[C@H](NC(=O)[C@H](N)c3ccccc3)C(=O)N2[C@H]1C(=O)O` it is “inactive”.
The same measure, in the same setting: in the case of `O=C1CN(/N=C/c2ccc([N+](=O)[O-])o2)C(=O)N1` it was “inactive”.
On the same count and under the same terms, in the case of `C=CCCCCCCCCC(=O)O` it was “inactive”; in that of `CC(C)OC(=O)c1cc(C(=O)OC(C)C)cc([N+](=O)[O-])c1`, “inactive”.
With `CCCCCCCCCCCCCCCC(=O)OC(C)C`, the Potency result was “inactive”.
Same read-out and setting: in the case of `N=C1N=C(N)c2cc3ccccc3cc21` it was “inactive”; in that of `O=C(O)/C=C\C(=O)O`, “inactive”.
On to `Nc1cc(-c2ccncc2)c[nH]c1=O`, for which the Potency result was “inactive”.
For the molecule `NCCO`, the Potency entry is “inactive”.
Same read-out and setting: in the case of `c1cnc2c(c1)ccc1cccnc12` it was “inactive”; in that of `C#C[C@]1(O)CC[C@H]2[C@@H]3CCc4cc(O)ccc4[C@H]3CC[C@@]21C`, “inactive”.
`c1ccc2sc(SSc3nc4ccccc4s3)nc2c1`: the Potency entry is “inactive”.
For the molecule `O=C(O)[C@H](O)[C@@H](O)[C@H](O)[C@H](O)CO`, the Potency entry is “inactive”.
Take `CN1[C@@H]2CC[C@H]1CC(OC(=O)C(CO)c1ccccc1)C2` (stereo partly drawn): the Potency entry was “inactive”.
`O=C(O)c1cc(O)c(O)c(O)c1`: the Potency result is “inactive”.
`CN(C)c1ccc(N=NS(=O)(=O)O)cc1`: the Potency is 54.5 µM (active).
On the same count and under the same terms, the entry for `S=c1[nH]c2ccccc2s1` is “inactive”; for `CCCOC(=O)c1ccc(O)cc1` it is “inactive”.
Still for that read-out and setting: the entry for `Nc1ccc(O)c(C(=O)O)c1` is “inactive”; for `CCCCCCCCCCCCCCCCCC(=O)O` it is “inactive”.
On the same count and under the same terms, in the case of `COc1cc(/C=C/C(=O)CC(=O)/C=C/c2ccc(O)c(OC)c2)ccc1O` it was 21.1 µM (active).

Test system in the next test: not listed separately
Briefly: qHTS assay for small molecule antagonists of the retinoid-related orphan receptor gamma (ROR-gamma) signaling pathway - cell viability counter screen (AID 720652).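 Further: compound exposure lasted 16 hr before ATP read.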 Further: potency means the concentration at half of the fitted maximal effect. To be noted: RORgamma reporter cell line viability counter screen; series mostly up to 92.2 µM. In outline: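 CHO cells carrying TET-inducible ROR and RORE-luciferase reporter, plated 5 hr, then dosed with compound plus doxycycline. After 16 hr at 37 C, viability read as intracellular ATP by CellTiter-Glo luminescence.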
In the case of `Nc1nc2ccc([N+](=O)[O-])cc2s1`, the Potency result was “inactive”.
As to `CN(C)c1ccc(C(=C2C=CC(=[N+](C)C)C=C2)c2ccccc2)cc1`, the Potency was 2.37 µM (active).
Still for that read-out and setting: the figure for `N=C1N=C(N)c2cc3ccccc3cc21` is 42.2 µM (active); for `O=C(O)/C=C\C(=O)O` it is “inactive”.
Consider `Nc1ccc(O)c([N+](=O)[O-])c1`, for which the Potency result is “inactive”.
The same measure, in the same setting: the entry for `NCCO` is “inactive”; for `C#C[C@]1(O)CC[C@H]2[C@@H]3CCc4cc(O)ccc4[C@H]3CC[C@@]21C` it is “inactive”; for `c1ccc2sc(SSc3nc4ccccc4s3)nc2c1` it is “inactive”.
On the same count and under the same terms, in the case of `COc1cc(CNC(=O)CCCC/C=C/C(C)C)ccc1O` it was “inactive”; in that of `O=C(O)c1cc(O)c(O)c(O)c1`, “inactive”; in that of `CN(C)c1ccc(N=NS(=O)(=O)O)cc1`, “inactive”.
Turning to `S=c1[nH]c2ccccc2s1`, the Potency result is “inactive”.
Take `CCCOC(=O)c1ccc(O)cc1`: the Potency entry was “inactive”.
Same read-out and setting: the entry for `Nc1ccc(O)c(C(=O)O)c1` is “inactive”; for `CCCCCCCCCCCCCCCCCC(=O)O` it is “inactive”.
Consider `Nc1ccc([N+](=O)[O-])cc1O`, for which the Potency entry is “inactive”.

The target of the next test is T1, Hexokinase-4 (Homo sapiens) + Glucokinase regulatory protein (Homo sapiens) (UniProt P35557+Q14397). Briefly: qHTS assay for inhibitors of recombinant human GCK-GKRP interaction: Diaphorase-coupled assay (AID 743205; active means well fitted curve in the direction sought with a large enough effect; an effect the other way counts as inactive or inconclusive). Particulars: G6PDH/diaphorase resorufin fluorescence; series mostly up to 57.5 µM. In outline:
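Resorufin fluorescence (525/590 nm), read each minute over 30 min, reports GCK activity coupled via G6PDH and diaphorase. Reaction: 10 nM GST-GCK, 10 nM FLAG-GKRP, 5 mM glucose, 0.4 mM ATP, 0.15 mM NADP+, 0.1 mM resazurin.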
Turning to `OC[C@H]1O[C@@H](n2cnc3c(NC4CCCC4)ncnc32)[C@H](O)[C@@H]1O`, the result was inactive.
As to `Fc1cccc(/C=N/N=C/c2cccc(F)c2)c1`, the outcome was inactive.
On the same count and under the same terms, in the case of `c1cnc2c(c1)ccc1cccnc12` it was “inactive”; in that of `Cc1ccc(O)c(N=Nc2ccccc2)n1`, “inactive”.
As to `CC(C)(C=O)Cc1cc(C(C)(C)C)c(O)c(C(C)(C)C)c1`, the outcome was inactive.
Same read-out and setting: the entry for `CCCCCCCCCCCCCCCCCC(=O)OC(CC(=O)O)C[N+](C)(C)C` (stereo not drawn) is “inactive”.

The next test concerns the target T1, Hexokinase-4 (Homo sapiens) + Glucokinase regulatory protein (Homo sapiens). Briefly: qHTS assay for inhibitors of recombinant human GCK-GKRP interaction: ADP-Glo assay (AID 743206; active means well fitted curve in the direction sought with a large enough effect; an effect the other way counts as inactive or inconclusive). To be noted: ADP-Glo luminescence, 60 min; series mostly up to 76.9 µM. In outline:
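GST-GCK and FLAG-GKRP (15 nM each in the dispensed mix, with 2 uM S6P) react with 0.4 mM ATP and 5 mM glucose (final) in Hepes pH 7.6 for 60 min at room temperature. ADP is measured by ADP-Glo luminescence.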
With `OCC1O[C@H]([S-])[C@H](O)[C@@H](O)[C@@H]1O.[Au+]` (stereo partly drawn), the Potency result is “inactive”.
As for `OC[C@H]1O[C@@H](n2cnc3c(NC4CCCC4)ncnc32)[C@H](O)[C@@H]1O`, the Potency entry was “inactive”.
As for `Fc1cccc(/C=N/N=C/c2cccc(F)c2)c1`, the Potency result is “inactive”.
As for `COC1=C(OC)C(=O)c2ccccc2C1=O`, the Potency result was “inactive”.
On to `c1cnc2c(c1)ccc1cccnc12`, for which the Potency entry is “inactive”.
Same read-out and setting: in the case of `Cc1ccc(O)c(N=Nc2ccccc2)n1` it was “inactive”; in that of `CC(C)(C=O)Cc1cc(C(C)(C)C)c(O)c(C(C)(C)C)c1`, “inactive”; in that of `CCCCCCCCCCCCCCCCCC(=O)OC(CC(=O)O)C[N+](C)(C)C` (stereo not drawn), “inactive”.

Another test shares this target. Briefly: qHTS assay for inhibitors of recombinant human GCK-GKRP interaction: HTRF assay (AID 743207; active means well fitted curve in the direction sought with a large enough effect; an effect the other way counts as inactive or inconclusive; further: potency means the concentration at half of the fitted maximal effect). To be noted: recombinant GCK-GKRP HTRF binding, 60 min, with sorbitol-6-phosphate; series mostly up to 57.5 µM. In short, it runs like this: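 HTRF read-out (ex 320 nm; 615/665 nm emission) after 60 min RT equilibration of 5 nM GST-GCK, 5 nM FLAG-GKRP, 2 uM S6P, compound and anti-FLAG/anti-GST detection antibodies; signal normalized between DMSO wells with and without GCK.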
For the molecule `OCC1O[C@H]([S-])[C@H](O)[C@@H](O)[C@@H]1O.[Au+]` (stereo partly drawn), the Potency was 15.8 µM (active).
Turning to `OC[C@H]1O[C@@H](n2cnc3c(NC4CCCC4)ncnc32)[C@H](O)[C@@H]1O`, the Potency entry is “inactive”.
Same read-out and setting: in the case of `Fc1cccc(/C=N/N=C/c2cccc(F)c2)c1` it was “inactive”; in that of `COC1=C(OC)C(=O)c2ccccc2C1=O`, “inactive”.
In the case of `c1cnc2c(c1)ccc1cccnc12`, the Potency result is “inactive”.
Still for that read-out and setting: the entry for `Cc1ccc(O)c(N=Nc2ccccc2)n1` is “inactive”; for `CC(C)(C=O)Cc1cc(C(C)(C)C)c(O)c(C(C)(C)C)c1` it is “inactive”.
As to `CCCCCCCCCCCCCCCCCC(=O)OC(CC(=O)O)C[N+](C)(C)C` (stereo not drawn), the Potency result is “inactive”.
Same read-out and setting: the entry for `CN1CC(=O)N/C1=N/C(=O)Nc1cccc(Cl)c1` is “inactive”.
